SMARCA2 act: SMARCA2 (BRM) function activators, primary screen, cell-based, luminescence, high throughput. MG213 cells, MMTV-luciferase reporter, dexamethasone, overnight. activation, % at 9.1 µM. 370,000 tested, 1% active. AID 652017, 2013; in the data active means activation above about 7.8%;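 further: 0% = vehicle wells and 100% = reference activator wells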
FXN GAA850 act: FXN promoter activators, primary screen, cell-based, luciferase luminescence, HEK293 lucGAA850 | HEK293 lucGAA850 FXN promoter luciferase reporter, 24 h; percent of 10 µM SAHA response | activation, % at 6 µM | 360,000 tested, 0.56% active | AID 540364, 2011;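 active means activation above the average of all compounds screened plus 3 SD, cutoff fixed separately per campaign, cut at about 7.5% in these data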;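 further: 0% = DMSO wells and 100% = 10 µM SAHA wells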
PG9 Ab binder: binders of HIV-1 gp120 antibody PG9, primary screen, biochemical, TR-FRET. TR-FRET gp120-PG9 antibody binding. AID 624416, 2012. 360,000 tested, 0.43% active. inhibition, % at 6.7 µM; in the data active means inhibition above about 8.5%
HSP90 refold inh: HSP90 inhibitors, primary screen, cell lysate, luminescence; AID 1789, 2009; 290,000 tested, 0.91% active; Rabbit reticulocyte lysate, luciferase refolding luminescence, 3 h; inhibition, % at 5.6 µM;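 active means inhibition above the screen-wide mean plus 3 SD, computed separately per campaign, cut at about 16% in these data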;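 further: 0% = DMSO wells and 100% = 60 µM geldanamycin wells; inhibitors lower the luminescence because luciferase stays unfolded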
AI-2 QS modul: Vibrio harveyi AI-2 quorum sensing modulators, primary screen, JMH597 strain, luminescence/OD600 ratio; Vibrio harveyi JMH597 AI-2 luminescence/OD600 ratio, 9 h; stronger effect = lower value; strain lacks LuxN and CqsS sensors; 0 = neutral-control median; activity change, % at 7.5 µM; 300,000 tested, 0.4% active; in the data active means activity change below about -75%, passing the limit was not always enough; inconclusive means no clear call, values can overlap the other calls;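 further: luminescence divided by OD600 gain over 9 h not by final OD600 alone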
HSF1 inh: HSF1 inhibitors in luciferase reporter cells, primary screen, cell-based, NIH3T3, luminescence. NIH3T3-HGL HSE-luciferase, MG132-induced, luminescence 8 h; stronger effect = lower value. activity change, negative = inhibition, % at 7.5 µM (by protocol). 300,000 tested, 0.77% active. AID 2098, 2009;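 active means more than half of replicate wells show activity change below -50%, luminescence cut by over half; inconclusive means some wells, but at most half, below -50%; inactive means no replicate well below -50%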;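 further: luciferase reports HSF-1 transcriptional activity via heat shock element; 0% = median of DMSO wells and -100% = zero luminescence signal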
HSP90 inh confirm: HSP90 inhibitors, confirmation, cell lysate, luminescence; shares compounds with HSP90 refold inh; rabbit reticulocyte lysate, luciferase refolding luminescence, 3 h; inhibition, % at 5.9 µM; 2,300 tested, 64% active; AID 1846, 2009; in the data active means inhibition above about 18%;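 further: 0% = vehicle wells and 100% = reference inhibitor wells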
luciferase ctr: firefly luciferase inhibitors, HSP90 counter-screen, confirmation, artefact control for HSP90 inhibitor project, biochemical, luminescence, triplicate. purified native firefly luciferase. 2,300 tested, 48% active. inhibition, % at 5.9 µM. shares compounds with HSP90 refold inh;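 active means inhibition above the mean inhibition of all tested sample wells plus 3 SD, cut at about 10% in these data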;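 further: 0% = DMSO with luciferase and 100% = wells lacking luciferase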
Target sequence (P08659 whole entry, looked up): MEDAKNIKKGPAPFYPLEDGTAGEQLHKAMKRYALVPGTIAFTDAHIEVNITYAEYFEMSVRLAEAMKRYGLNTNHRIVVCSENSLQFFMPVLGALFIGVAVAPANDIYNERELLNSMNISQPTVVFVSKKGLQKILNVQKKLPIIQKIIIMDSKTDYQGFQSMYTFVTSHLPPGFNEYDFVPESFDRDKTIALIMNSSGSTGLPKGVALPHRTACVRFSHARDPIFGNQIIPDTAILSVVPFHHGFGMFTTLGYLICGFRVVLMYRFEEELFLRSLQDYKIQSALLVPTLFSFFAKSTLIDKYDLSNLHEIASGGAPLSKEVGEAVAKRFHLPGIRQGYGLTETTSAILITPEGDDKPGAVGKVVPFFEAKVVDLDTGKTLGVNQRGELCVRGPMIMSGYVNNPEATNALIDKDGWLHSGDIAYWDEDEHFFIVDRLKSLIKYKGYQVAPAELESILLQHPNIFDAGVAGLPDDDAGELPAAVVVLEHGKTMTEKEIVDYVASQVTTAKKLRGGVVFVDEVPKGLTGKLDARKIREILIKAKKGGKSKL
The depositor's hits bear a star; ? = inconclusive; · = no result shown. A selection: hits, their analogues and other compounds. The true share with any hit is near 3.4%.

SMILES	SMARCA2 act	FXN GAA850 act	PG9 Ab binder	HSP90 refold inh	AI-2 QS modul	HSF1 inh	HSP90 inh confirm	luciferase ctr
O=C(Nc1ccc(N2CCOCC2)cc1)c1cnccn1	1	-4	-1	46*	10	1	67*	44*
O[C@H]1CN(CC2CCCCC2)[C@@H](c2ccc(Cl)cc2)C[C@@H]1n1cc(C2CC2)nn1	-3	-2	-2	·	·	·	·	·
Clc1ccc2nc(-c3ccccc3)cn2c1	0	1	-1	36*	11	36	55*	42*
O=C(Nc1ccccc1)C1=C[C@@H](C2CCCCC2)C[C@@H](OCCCCO)O1	-4	0	0	26*	10	-41	35*	28*
COc1cccc(/C=N/Nc2nccnc2Cl)c1O	0	-9	-4	55*	?	9	72*	59*
Cc1nc2c(-c3ccc(Cl)cc3)cnn2c(N)c1-c1ccc(F)cc1	-6	-11	0	69*	0	-74*	67*	68*
Cc1ccc(S(=O)(=O)NCCCNS(=O)(=O)c2ccccc2)cc1	-3	0	0	25*	1	-1	-7	-8
CCOC(=O)c1ccc2nc(NC(=O)c3ccco3)sc2c1	2	6	-1	3	5	28	·	·
COc1ccc(C(=O)CC(c2ccccc2)S(=O)(=O)c2ccc(C)cc2)cc1 (stereo not drawn)	·	·	·	1	14	-4	·	·
COc1ccc(C(=O)Nn2c(SCC(=O)c3ccccc3)nc3ccccc3c2=O)cc1	0	-6	1	48*	38	-59*	53*	48*
CCC(=O)Nc1ccc2c(c1)C(=O)N(C)[C@@H]1CC[C@@H](CC(=O)NCc3ccc(OC)cc3)O[C@H]1CO2	-3	·	·	·	·	·	·	·
COc1cc(/C=N/Nc2ccc(Cl)c(C(=O)O)c2)ccc1OC(=O)c1ccco1	7	1	-3	32*	11	-4	71*	-18
CCOCCCNC(=O)c1ccc(Cn2c(=S)[nH]c3c([nH]c4ccc(OC)cc43)c2=O)cc1	0	2	-1	3	-12	2	·	·
O=C(c1cn(-c2ccccc2)nc1-c1ccc(Br)cc1)N1CCOCC1	1	0	-3	95*	20	-6	1	-1
CCCCN(C)S(=O)(=O)c1c(C)[nH]c(=O)[nH]c1=O	-4	-1	0	25*	10	-12	1	-7
COC(=O)C(C[N+](=O)[O-])C1=C(O)CC(C)(C)CC1=O (stereo not drawn)	-2	·	·	·	·	·	·	·
COC(=O)[C@@]12C[C@@H](CC(=O)NCc3cccc(C(F)(F)F)c3)C(=O)N(CCc3ccc(OC)c(OC)c3)C1=CCC(C)(C)C2	-5	·	1	·	·	·	·	·
CCOC(=O)C1=CCC(c2ccccc2)N(S(C)(=O)=O)C1 (stereo not drawn)	-2	·	1	·	·	·	·	·
COC1=C[C@H](C(=O)NCc2ccccn2)[C@H](C)[C@@H](c2ccccc2)CC1=O	-5	·	·	·	·	·	·	·
COc1ccc(C(c2c(C)[nH]n(-c3ccccc3)c2=O)c2c(C)[nH]n(-c3ccccc3)c2=O)cc1OC	3	1	-2	22*	9	26	-1	-9
CCn1ccc(C(=O)Nc2ccc3c(c2)CCC3)n1	·	1	·	19*	18	40	30*	15*
COC(=O)c1ccc(NC(=O)C[n+]2ccccc2C)cc1	1	2	-3	20*	11	-1	1	-4
Cc1ccc(CNC(=O)C2CCN(S(=O)(=O)c3c(C)noc3/C=C/c3ccco3)CC2)cc1	1	-1	-2	3	38	16	·	·
O=C(Nc1ccc2c(c1)nc1n2CCSC1)c1ccco1	1	3	2	35*	46	7	45*	20*
COc1ccc(Sc2cccc3c2S(=O)(=O)N(C2CC2)C[C@@H](COCc2ccccc2)O3)cc1OC	-3	·	-2	·	·	·	·	·
SMILES	SMARCA2 act	FXN GAA850 act	PG9 Ab binder	HSP90 refold inh	AI-2 QS modul	HSF1 inh	HSP90 inh confirm	luciferase ctr
Cc1ccc(C(=O)Sc2cccccc2=O)cc1	-10	-15	-4	10	11	15	·	·
CCCCCCN1C[C@H](n2cc(-c3ccc(F)cc3)nn2)[C@@H](O)C[C@@H]1c1ccc(Cl)cc1	3	2	-3	·	·	·	·	·
CCCCC(=O)Nc1nc2ccc(C(=O)OC)cc2s1	7	2	0	41*	13	11	59*	-16
CC(C)(C)c1ccc(C(=O)NCCc2ccccc2)cc1	3	-1	0	21*	9	-30	53*	43*
O=C(OCc1ccccn1)c1ccc(COc2ccc3ccccc3c2)o1	2	6	1	45*	11	20	63*	-11
O=CN1CCN(C(=O)C2CCN(c3ncnc4c3sc3cccc(F)c34)CC2)CC1	-4	·	·	·	·	·	·	·
CCc1ccccc1CNC(=O)C1CCC(CNS(=O)(=O)c2cccc3cccnc23)CC1 (stereo not drawn)	-1	·	·	·	·	·	·	·
CC(=O)N/C(=N/c1nc(C)cc(C)n1)Nc1ccc(NC(C)=O)cc1	-1	0	-1	-1	13	-1	·	·
Cc1cc(N=Nc2ccc(C)c(N=Nc3cc(C)c(N)cc3N)c2)c(N)cc1N	2	0	-7	17*	27	-16	33*	51*
CCOC(=O)[C@]12CCCCC/C=C\1N(Cc1ccc(OC)cc1)C(=O)[C@H]2CC(=O)NCCCCc1ccccc1	-1	·	·	·	·	·	·	·
COc1ccc(C(=O)O/N=C(\N)c2ccccn2)c(OC)c1	5	-3	-1	43*	7	-8	11	3
CCN1CCN(Cc2ccc(NC(=O)Nc3ccccc3)cc2)CC1	·	2	·	20*	6	-42	29*	9
Cc1ccccc1-c1nc2sc3c(c2c(=O)n1N)CCCC3	2	-4	1	38*	24	-60*	37*	37*
Cc1cccc(NC(=O)C2CCCN2S(=O)(=O)c2cccnc2)c1C (stereo not drawn)	0	·	·	·	·	·	·	·
COCC(C)n1c(C)cc(C(=O)COC(=O)c2n[nH]c3ccccc23)c1C (stereo not drawn)	2	-2	-2	47*	35	-53*	48*	45*
COc1ccccc1S(=O)(=O)N(C)C[C@H]1Oc2cc(Br)ccc2S(=O)(=O)N([C@H](C)CO)C[C@H]1C	1	·	1	·	·	·	·	·
CCCC[C@H]1C2CC(OC(=O)NCc3ccc(Cl)cc3)C(C2)[C@H]2CCCCN21 (stereo partly drawn)	-3	·	·	·	·	·	·	·
O=C(CC(=O)Nc1ccccc1[N+](=O)[O-])Nc1ccccc1[N+](=O)[O-]	-2	2	0	2	-1	2	·	·
O=C(COc1ccccc1)NCc1ccco1	-1	2	1	·	·	·	·	·
Cc1nc(N)sc1-c1csc(Nc2ccccc2)n1	-3	2	4	26*	16	-4	-5	-16

Source: PubChem
